{"source": "PubChem BioAssay AID1626", "about": "(SRMLSC, 2009)", "note": "In all, about 220,000 compounds went through this assay and about 2,000 (0.91%) were called active. About 2% were inconclusive and are not listed. Only a sample is shown. Entries with a potency or affinity are not part of this list. Values without a mark were called inactive. Rule as the data show it: inconclusive = inhibition above about 80% without an active follow-up result; inactive = below that; test concentration not stated here.", "data": [{"experiment": "M. tuberculosis H37Rv growth inhibitors, H37Rv strain (AID 1626);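 also: bacteria incubated seven days before Alamar blue readout; 0% = bacteria only wells and 100% = bacteria with antibiotic wells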", "conditions": "active compounds read high, concentration not given here", "units": {"inhibition": "%"}, "values": [{"smiles": "CCOC(=O)N1CCC(NC(=O)C2CCN(S(=O)(=O)c3ccc4c(c3)oc(=O)n4C)CC2)CC1", "inhibition": -3.61}, {"smiles": "Cc1ccc(OCCNC(=O)c2cc(C(=O)NCCOc3ccc(C)cc3)cc([N+](=O)[O-])c2)cc1", "inhibition": 1.97}, {"smiles": "O=C1c2cc3ccccc3c(-c3ccccc3)c2C(=O)N1c1ccccn1", "inhibition": 11.2}, {"smiles": "O=C(C1CCC(N2C(=O)C3CC=CCC3C2=O)CC1)N1CCCCC1", "note": "(centres undefined)", "inhibition": 0.53}, {"smiles": "COc1ccccc1-c1coc2cc(OCC(=O)OCc3ccccc3)ccc2c1=O", "inhibition": 8.31}, {"smiles": "COc1ccc2c(C#N)c3ccccn3c2c1", "inhibition": 8.95}, {"smiles": "CCOc1ccccc1Oc1coc2cc(OCC(=O)O)ccc2c1=O", "inhibition": 1.18}, {"smiles": "N#Cc1c2ccc(OCC(N)=O)cc2n2ccccc12", "inhibition": 5.54}, {"smiles": "CS(=O)(=O)Nc1ccccc1NS(C)(=O)=O", "inhibition": 2.07}, {"smiles": "Cc1nnc(SCC(=O)NCc2ccc(Cl)cc2)[nH]c1=O", "inhibition": -5.88}, {"smiles": "CC(=O)c1cccc(NC(=O)CC2S/C(=N/N=C/c3ccccc3)NC2=O)c1", "note": "(centres undefined)", "inhibition": 5.53}, {"smiles": "Cc1ccc(C(=O)CC(=O)c2cccc(F)c2)c(O)c1", "inhibition": 21}, {"smiles": "O=C(CC(=O)c1ccccc1O)c1ccc(F)cc1", "inhibition": -0.45}, {"smiles": "N=C1C(c2ccccc2)=C(O)CN1c1cccc(S(=O)(=O)Nc2cccc(C(F)(F)F)c2)c1", "inhibition": 71.6}, {"smiles": "CCc1ccc(NC(=O)C(C)OC(=O)C2CCC(=O)N2)cc1", "note": "(centres undefined)", "inhibition": -4.48}, {"smiles": "Cc1ccccc1NC(=S)NCCc1ccccn1", "inhibition": 1.47}, {"smiles": "Cc1cc(C)cc(N(CC(=O)NCC2CCCO2)C(=O)CN2C(=O)COc3ccccc32)c1", "note": "(centres undefined)", "inhibition": -1.08}, {"smiles": "COc1ccc(OCCOc2ccc(C)nc2[N+](=O)[O-])cc1", "inhibition": 9.48}, {"smiles": "CCC(CO)NCc1ccc(Br)cc1", "note": "(centres undefined)", "inhibition": 2.11}, {"smiles": "CCC(CO)NCC#Cc1ccccc1", "note": "(centres undefined)", "inhibition": -0.71}, {"smiles": "CCN1CCN(C(c2cc3cccc(C)c3[nH]c2=O)c2nnnn2Cc2ccccc2)CC1", "note": "(centres undefined)", "inhibition": -2.17}, {"smiles": "O=[N+]([O-])C(=C1Nc2ccccc2N1)C(Cl)=C(Cl)Cl", "inhibition": 0.64}, {"smiles": "Oc1c(I)cc(I)c2cccnc12", "inhibition": 76.2}, {"smiles": "CCOC(=O)COc1cc([N+](=O)[O-])cc2cccnc12", "inhibition": 3.26}, {"smiles": "Clc1cc2cccnc2c2ccccc12", "inhibition": -3.53}, {"smiles": "O=[N+]([O-])c1cc(Cl)c2cccnc2c1O", "inhibition": 3.31}, {"smiles": "O=[N+]([O-])c1ccc(O)c2ncccc12", "inhibition": 79}, {"smiles": "O=[N+]([O-])c1cc(F)c2cccnc2c1O", "inhibition": -0.05}, {"smiles": "Cc1ccc([N+](=O)[O-])c2cccnc12", "inhibition": -9.13}, {"smiles": "COC(=O)c1ccc(COc2cc([N+](=O)[O-])cc3cccnc23)cc1", "inhibition": -7.07}, {"smiles": "CCOc1ccccc1CN1C(=O)c2ccccc2C1C(=O)NCC1CCCO1", "note": "(centres undefined)", "inhibition": 1.98}, {"smiles": "Cc1cc(C)n2c(Br)c(CN3CC4CC(C3)c3cccc(=O)n3C4)nc2n1", "note": "(centres undefined)", "inhibition": 9.25}, {"smiles": "Brc1ccccc1-c1cnco1", "inhibition": -1.43}, {"smiles": "Cc1cccc(OCC(=O)N2CCN(C(=O)c3ccco3)CC2)c1", "inhibition": -15.9}, {"smiles": "COc1ccc(-n2c(C)nc3c(cnn3-c3ccc(C)c(C)c3)c2=O)cc1", "inhibition": 17.5}, {"smiles": "O=c1cc(CSc2n[nH]c(-c3ccncc3)n2)nc2sccn12", "inhibition": 1.39}, {"smiles": "Oc1ccc(CN2CCc3ccccc3C2)c2cccnc12", "inhibition": 1.81}, {"smiles": "CCN(CC)C(=O)Oc1c(Cl)cc(Cl)c2cccnc12", "inhibition": 4.99}, {"smiles": "CN(C)C(=O)Oc1c(Cl)cc(Cl)c2cccnc12", "inhibition": 1.37}, {"smiles": "OCCN1CCN(Cc2cc(Cl)c3cccnc3c2O)CC1", "inhibition": -5.12}, {"smiles": "CCOC(=O)CN1C(=O)S/C(=C/c2cc(C)n(C)c2C)C1=O", "inhibition": 8.52}, {"smiles": "CC(NCCN(C)C)C(=O)C12CC3CC(CC(C3)C1)C2", "note": "(centres undefined)", "inhibition": 6.21}, {"smiles": "Cc1ccc(NCCC#N)cc1C", "inhibition": -1.15}, {"smiles": "CCn1c(SCC(=O)NCc2ccccc2)nnc1-c1ccccc1O", "inhibition": -6.19}, {"smiles": "CCOc1cc(/C=N/NC(=O)CSc2nncn2C)ccc1OCc1ccccc1", "inhibition": -1.69}, {"smiles": "CCOC(=O)c1[nH]ncc1CN1CCC(Cc2cccc(OC)c2)(C(=O)OCC)CC1", "inhibition": -9.77}, {"smiles": "O=C(OCC(=O)N1CCCc2ccccc21)c1cncc(Br)c1", "inhibition": -11.1}, {"smiles": "Cn1c(O)c(C(c2ccncc2)c2c(O)n(C)c(=S)n(C)c2=O)c(=O)n(C)c1=S", "inhibition": -3.3}, {"smiles": "Cc1ccc(-c2nn(-c3ccccc3)cc2CSC(=N)N)cc1", "inhibition": 50.3}, {"smiles": "O=C(O)Cc1cn(-c2ccccc2)nc1-c1ccccc1", "inhibition": 3.9}, {"smiles": "OCc1cn(-c2ccccc2)nc1-c1ccc(-c2nn(-c3ccccc3)cc2CO)cc1", "inhibition": -1.67}, {"smiles": "COc1ccc(-c2nn(-c3ccccc3)cc2CO)cc1", "inhibition": 5.02}, {"smiles": "Cc1cc(C)c(NC(N)=S)c(C)c1", "inhibition": 5.56}, {"smiles": "O=C(Nc1ccc2c(c1)Cc1ccccc1-2)c1cc2ccccc2o1", "inhibition": 34.9}, {"smiles": "CCOC(=O)/C(C(C)=O)=C1/OC(=O)c2ccccc21", "inhibition": 2.35}, {"smiles": "COc1ccc(N2CCN(S(=O)(=O)c3ccc(OC)cc3)CC2)cc1", "inhibition": 6.85}, {"smiles": "O=C(Nc1ccc(F)cc1F)C1(c2cccs2)CCOCC1", "inhibition": 4.02}, {"smiles": "CCOC(=O)c1c(NC(=O)CCc2ccc(CC)o2)sc(C)c1C", "inhibition": -6.75}, {"smiles": "COC(=O)CCC(=O)Nc1ccc(OC)cc1", "inhibition": 1.4}, {"smiles": "CCc1ccc(CCC(=O)Nc2ccc(C)cc2C)o1", "inhibition": 12.7}, {"smiles": "Cc1cc(C)nc(NS(=O)(=O)c2ccc(NC(=O)CCC3COc4ccccc4O3)cc2)n1", "note": "(centres undefined)", "inhibition": 0.51}, {"smiles": "CCc1ccc(CCC(=O)Nc2ccc(S(N)(=O)=O)cc2)o1", "inhibition": 1.79}, {"smiles": "CCc1ccc(CCC(=O)Nc2ccc(C(C)=O)cc2)o1", "inhibition": 7.37}, {"smiles": "O=C(CCC1COc2ccccc2O1)Nc1cccnc1", "note": "(centres undefined)", "inhibition": -8.19}, {"smiles": "Cc1ccc(NC(=O)CCSCCC(=O)Nc2ccc(C)c(C)c2)cc1C", "inhibition": 7.02}, {"smiles": "O=[N+]([O-])c1ccc(C2CCCC/C2=N/OCc2ccccc2F)c([N+](=O)[O-])c1", "note": "(centres undefined)", "inhibition": 0.93}, {"smiles": "CC1CC(=O)c2cnc(Nc3cccc(C(F)(F)F)c3)nc2C1", "note": "(centres undefined)", "inhibition": 2.97}, {"smiles": "O=C(Cn1nc(-c2ccccc2)c2ccccc2c1=O)NCC1CCCO1", "note": "(centres undefined)", "inhibition": 8.76}, {"smiles": "Cc1ccc(-n2c(C)cc3c2CCCC3=O)cc1", "inhibition": -0.32}, {"smiles": "COC(=O)c1ccc(C(C(=O)NC2CCCCC2)N(C(=O)Cc2cccs2)C2CC2)cc1", "note": "(centres undefined)", "inhibition": -2.62}, {"smiles": "COc1ccc(CCNC(=O)C2CCN(c3ccc(N4CCOCC4)nn3)CC2)c(OC)c1", "inhibition": 6.05}, {"smiles": "c1cnc2nc(-c3ccc4c(c3)OCO4)cn2c1", "inhibition": -8.76}, {"smiles": "COc1ccc(-c2nc3ncccn3c2Br)cc1", "inhibition": -1.31}, {"smiles": "CC(NC(=O)COC(=O)Cc1ccsc1)c1ccccc1", "note": "(centres undefined)", "inhibition": -0.56}, {"smiles": "O=C(NCc1ccccc1)N(Cc1cc2cc3c(cc2[nH]c1=O)OCCO3)CC1CCCO1", "note": "(centres undefined)", "inhibition": -1.33}, {"smiles": "CC1CCN(Cc2c(C#N)c3ccccc3n2C)CC1", "inhibition": -4.52}, {"smiles": "Cc1nc(Nc2ccccc2)sc1C(=O)Nc1ccccc1", "inhibition": 21.1}, {"smiles": "Cc1nc(Nc2c(Cl)cccc2Cl)sc1C(=O)Nc1ccccc1", "inhibition": 10.3}, {"smiles": "O=C(OCC(=O)c1ccc[nH]1)c1ccc(S(=O)(=O)N2CCCCC2)cc1", "inhibition": -10.2}, {"smiles": "S=c1[nH]nc(COc2ccccc2)n1/N=C/C=C/c1ccccc1", "inhibition": 12.1}, {"smiles": "CCN(CC)C(=O)N1CCN(S(=O)(=O)c2ccc(C)cc2)CC1", "inhibition": -9.01}, {"smiles": "O=C(COc1ccccc1)Nn1c(-c2ccccc2)nc2ccccc2c1=O", "inhibition": -3.31}, {"smiles": "O=C(N/N=C/c1ccncc1)c1ccc(NS(=O)(=O)c2cccs2)cc1", "inhibition": -0.88}, {"smiles": "COc1ccc(N2CCN(c3cnc4ccccc4n3)CC2)cc1", "inhibition": -9.34}, {"smiles": "c1ccc(N2CCN(c3cnc4ccccc4n3)CC2)cc1", "inhibition": 5.67}, {"smiles": "CC(C)C(NS(=O)(=O)c1cccc2nsnc12)C(=O)NCCC1=CCCCC1", "note": "(centres undefined)", "inhibition": -3.27}, {"smiles": "Cc1[nH]n(-c2ccccc2)c(=O)c1C(C[N+](=O)[O-])c1ccccc1Cl", "note": "(centres undefined)", "inhibition": 3.54}, {"smiles": "Cc1ccc(C(C[N+](=O)[O-])c2c(-c3ccccc3O)[nH][nH]c2=O)cc1", "note": "(centres undefined)", "inhibition": 4.79}, {"smiles": "Cc1cc(O)c(C(C[N+](=O)[O-])c2ccc(Cl)cc2)c(=O)o1", "note": "(centres undefined)", "inhibition": 6.11}, {"smiles": "O=c1[nH][nH]c(-c2ccccc2O)c1C(C[N+](=O)[O-])c1ccccc1", "note": "(centres undefined)", "inhibition": 6.94}, {"smiles": "Cc1[nH]c2ccccc2c1C(C[N+](=O)[O-])c1cccc(O)c1", "note": "(centres undefined)", "inhibition": 6.89}, {"smiles": "Cc1cc(O)c(C(C[N+](=O)[O-])c2ccc(Cl)cc2Cl)c(=O)o1", "note": "(centres undefined)", "inhibition": 2.19}, {"smiles": "O=C(Nc1ccccc1)c1ccc(NCc2cccnc2)c(S(=O)(=O)N2CCOCC2)c1", "inhibition": 1.54}, {"smiles": "COc1cc(-c2nc3n(n2)C(c2ccncc2)C(C(N)=O)=C(C)N3)cc(OC)c1OC", "note": "(centres undefined)", "inhibition": -5.67}, {"smiles": "COc1cccc(C2=CC(c3cccc(OC)c3OC)n3nnnc3N2)c1", "note": "(centres undefined)", "inhibition": -6.61}, {"smiles": "O=C(COC(=O)c1cc(S(=O)(=O)N2CCCC2)ccc1O)Nc1ccc(S(=O)(=O)N2CCOCC2)cc1", "inhibition": 1.29}, {"smiles": "CN1CCC(N(C)C(=O)c2cc(=O)c3ccccc3o2)CC1", "inhibition": 18.1}, {"smiles": "Cc1sc2nc(CSc3ccccc3)nc(N3CCN(C)CC3)c2c1C", "inhibition": 0.24}, {"smiles": "CCOC(=O)c1sc2nc(CSc3ccccc3)nc(NCCN(C)C)c2c1C", "inhibition": -5.4}]}]}
